About 83,000 compounds went through this panel and 20% of them were active in at least one assay; those are over-represented in the sample as a whole.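 Growth was measured after 48 h exposure to one concentration of compound in 96-well plates. Values under 10 count as active.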 Unmarked numbers belong to inactive results. Activity calls are given as the source filed them.

The first assay has as its system SK-MEL-2 melanoma. Kind of assay: NCI-60 one-dose screen, 48 h (100 = growth as untreated, 0 = no growth, -100 = all killed). Particulars: 10 µM unless noted.
Turning to `Cc1ccc2c(C3C(C#N)=C(N)Oc4cc5ccccc5cc43)cc(=O)oc2c1` (stereo not drawn), the growth was 27.8%.
Same read-out and setting: to `Oc1ccc(Cl)cc1Sc1cc(Cl)ccc1O` belongs 94.1%.
Regarding `CCc1cccc(-c2ccccc2)c1`, the growth was 116%.
On the same count and under the same terms, to `CCCCNc1cc(C(=O)O)cc(S(N)(=O)=O)c1Oc1ccccc1` belongs 106%.
As to `CC(C)Cn1cnc2c3ccccc3nc(NCn3nc(-c4cc(Cl)cc(Cl)c4Cl)oc3=S)c21`, the growth is 90.8%.
Still for that read-out and setting: the figure for `Clc1ccc2c(c1)nnn1c3ncccc3c(Br)c21` is 93%; for `Cc1ccc(-c2nc3c(N=Nc4ccc(S(N)(=O)=O)cc4)c(N)nn3c(N)c2C#N)cc1` it is 27%.
In the case of `O=C(C[n+]1ccccc1Cl)c1ccc2c(c1)CCCC2`, the growth was 103%.
As to `COc1ccc(C2CC(c3cc(Cl)c(C)cc3OC)=NN2c2ccc(S(N)(=O)=O)cc2)cc1OC` (stereo not drawn), the growth is 95.8%.
On the same count and under the same terms, the figure for `CCN(CC)c1ccc(C2CC(c3cc(OC)c(OC)c(OC)c3)=NN2)cc1` (stereo not drawn) is 27.6%; for `COC(=O)CCCNS(=O)(=O)c1cc(C(=O)Nc2ccc(NC(=O)c3cc(S(=O)(=O)NCCCC(=O)OC)c(O)c(O)c3O)cc2)c(O)c(O)c1O` it is 98.6%; for `CC(NCCC(c1ccccc1)c1ccccc1)c1ccccc1` (stereo not drawn) it is 79%.
Same read-out and setting: the figure for `CC/C(=C(\CC)c1ccc(OCCN(CC)CC)cc1)c1ccc(OCCN(CC)CC)cc1` is -8.16% (active); for `Cc1ccc(N(CC2=NCCN2)c2cccc(O)c2)cc1` it is 107%.
The same measure, in the same setting: the figure for `COc1ccc(C[C@H](N)C(=O)N[C@@H]2[C@@H](CO)OC(n3cnc4c(N(C)C)ncnc43)[C@@H]2O)cc1` (stereo partly drawn) is -74.4% (active); for `CC1=C2C(=C[C@@](C)(CO)[C@@H]2OC(=O)N(C)CCN(C)C(=O)OC(C)(C)C)C(=O)[C@](C)(O)C12CC2` it is 71.4%.
Take `CC(=O)N1N=C(CCC(=O)c2nc3ccc([N+](=O)[O-])cc3[nH]2)OC1c1ccc(O)cc1` (stereo not drawn): the growth is 57.4%.
Still for that read-out and setting: to `CC1CCc2cc(F)cc3c(=O)c(C(=O)O)cn1c23` (stereo not drawn) belongs 125%.
Still for that read-out and setting: to `OCCOCC(F)(F)F` belongs 119%; to `O=C(O)c1cn(C2CC2)c2cc(N3CCN(C(=O)CSc4nc(NS(=O)(=O)c5ccccc5)cc(=O)[nH]4)CC3)c(F)cc2c1=O`, 79.7%; to `c1coc(CSc2ncnc3nc[nH]c23)c1`, 105%.
On the same count and under the same terms, to `CN(C)CC/C=C1\c2ccccc2Sc2ccc(Cl)cc21` belongs 89.6%.
Take `O=C(COc1ccc(Cl)cc1)N1CCN(Cc2ccc3c(c2)OCO3)CC1`: the growth was 123%.
On the same count and under the same terms, to `COc1cc(NS(=O)(=O)c2ccc(N)cc2)ncn1` belongs 160%.
Same read-out and setting: to `COC(OC)C1(c2ccccc2)NC(=O)NC1=O` (stereo not drawn) belongs 104%; to `CC(=O)Nc1ccc(OC(=O)c2ccccc2O)cc1`, 147%; to `COc1cccc(C2CC(c3cc(OC)c(OC)c(OC)c3)=NN2)c1` (stereo not drawn), 94%.
On the same count and under the same terms, the figure for `COc1cc(C(=O)N2CCN(C(=O)c3cc(OC)c(OCc4ccccc4)cc3N)CC2)c(N)cc1OCc1ccccc1` is 102%; for `COc1cc2c(cc1OCCCCC(=O)Nc1ccc(-c3nc4ccccc4s3)cc1)N=C[C@@H]1CCCN1C2=O` it is -2.21% (active).
Regarding `C=C1C(=O)O[C@H]2[C@H]1CC/C(COC(=O)c1cccc3ccccc13)=C\CC[C@@]1(C)O[C@@H]21`, the growth was -65.6% (active).
Turning to `COc1ccccc1S(=O)(=O)Nc1ccc2c3c(cc(-c4ccoc4)nc13)C(=O)N2C`, the growth was 74.8%.
The same measure, in the same setting: the figure for `C=C1c2c(Cl)ccc(O)c2C(O)=C2C(=O)[C@]3(O)C(O)=C(C(N)=O)C(=O)[C@@H](N(C)C)[C@@H]3[C@@H](O)[C@H]12` is -10.9% (active); for `CN1C(=O)C2(SCC(C(=O)NCC(=O)OC(C)(C)C)N2C(=O)C2CCCCC2)c2ccccc21` (stereo not drawn) it is 86.9%; for `COc1ccc(/C=C/C(=O)c2ccc(-n3cc(CN4CCN(c5cc6c(cc5F)c(=O)c(C(=O)O)cn6C5CC5)CC4)nn3)cc2)cc1OC` it is 97.4%.
`O=C(Nc1ccc(Cl)c(Cl)c1)Nc1ccc(Cl)c([N+](=O)[O-])c1`: the growth was -43.4% (active).
Same read-out and setting: to `Cc1cc[n+](CCCC[n+]2ccc(C)cc2)cc1` belongs 124%.
On the same count and under the same terms, to `Cc1cn(C2CC(F)C(CO)O2)c(=O)[nH]c1=O` (stereo not drawn) belongs 115%; to `COc1cc2ncnc(Oc3ccc(NC(=O)Nc4ccc(C5(C#N)CCCC5)cc4)c4ccccc34)c2cc1OC`, 80.9%; to `COC(=O)Nc1nc2ccc(Sc3ccccc3)cc2[nH]1`, 53%.

The test system of a further assay is EKVX NSCLC. Described as above. Particulars: 10 µM unless noted.
Take `Cc1ccc2c(C3C(C#N)=C(N)Oc4cc5ccccc5cc43)cc(=O)oc2c1` (stereo not drawn): the growth is 40%.
On the same count and under the same terms, the figure for `Oc1ccc(Cl)cc1Sc1cc(Cl)ccc1O` is 103%; for `CCc1cccc(-c2ccccc2)c1` it is 102%.
On the same count and under the same terms, to `CCCCNc1cc(C(=O)O)cc(S(N)(=O)=O)c1Oc1ccccc1` belongs 106%; to `CC(C)Cn1cnc2c3ccccc3nc(NCn3nc(-c4cc(Cl)cc(Cl)c4Cl)oc3=S)c21`, 89.1%.
The same measure, in the same setting: to `Clc1ccc2c(c1)nnn1c3ncccc3c(Br)c21` belongs 29.2%.
For `Cc1ccc(-c2nc3c(N=Nc4ccc(S(N)(=O)=O)cc4)c(N)nn3c(N)c2C#N)cc1`, the growth was 69.8%.
The same measure, in the same setting: the figure for `O=C(C[n+]1ccccc1Cl)c1ccc2c(c1)CCCC2` is 78.9%; for `COc1ccc(C2CC(c3cc(Cl)c(C)cc3OC)=NN2c2ccc(S(N)(=O)=O)cc2)cc1OC` (stereo not drawn) it is 80.6%.
The same measure, in the same setting: to `CCN(CC)c1ccc(C2CC(c3cc(OC)c(OC)c(OC)c3)=NN2)cc1` (stereo not drawn) belongs 27.6%.
The same measure, in the same setting: to `COC(=O)CCCNS(=O)(=O)c1cc(C(=O)Nc2ccc(NC(=O)c3cc(S(=O)(=O)NCCCC(=O)OC)c(O)c(O)c3O)cc2)c(O)c(O)c1O` belongs 84.3%.
Regarding `CC(NCCC(c1ccccc1)c1ccccc1)c1ccccc1` (stereo not drawn), the growth is 44.1%.
Same read-out and setting: the figure for `CC/C(=C(\CC)c1ccc(OCCN(CC)CC)cc1)c1ccc(OCCN(CC)CC)cc1` is 38%; for `Cc1ccc(N(CC2=NCCN2)c2cccc(O)c2)cc1` it is 90.2%; for `COc1ccc(C[C@H](N)C(=O)N[C@@H]2[C@@H](CO)OC(n3cnc4c(N(C)C)ncnc43)[C@@H]2O)cc1` (stereo partly drawn) it is -47.2% (active).
As to `CC1=C2C(=C[C@@](C)(CO)[C@@H]2OC(=O)N(C)CCN(C)C(=O)OC(C)(C)C)C(=O)[C@](C)(O)C12CC2`, the growth was 78.5%.
On the same count and under the same terms, to `CC(=O)N1N=C(CCC(=O)c2nc3ccc([N+](=O)[O-])cc3[nH]2)OC1c1ccc(O)cc1` (stereo not drawn) belongs 92.5%; to `CC1CCc2cc(F)cc3c(=O)c(C(=O)O)cn1c23` (stereo not drawn), 91.4%.
Same read-out and setting: to `OCCOCC(F)(F)F` belongs 97.9%.
Consider `O=C(O)c1cn(C2CC2)c2cc(N3CCN(C(=O)CSc4nc(NS(=O)(=O)c5ccccc5)cc(=O)[nH]4)CC3)c(F)cc2c1=O`, for which the growth was 105%.
The same measure, in the same setting: the figure for `c1coc(CSc2ncnc3nc[nH]c23)c1` is 103%; for `CN(C)CC/C=C1\c2ccccc2Sc2ccc(Cl)cc21` it is 78.6%; for `O=C(COc1ccc(Cl)cc1)N1CCN(Cc2ccc3c(c2)OCO3)CC1` it is 85.9%.
Turning to `COc1cc(NS(=O)(=O)c2ccc(N)cc2)ncn1`, the growth is 102%.
On the same count and under the same terms, to `COC(OC)C1(c2ccccc2)NC(=O)NC1=O` (stereo not drawn) belongs 112%; to `CC(=O)Nc1ccc(OC(=O)c2ccccc2O)cc1`, 93.4%; to `COc1cccc(C2CC(c3cc(OC)c(OC)c(OC)c3)=NN2)c1` (stereo not drawn), 117%.
The same measure, in the same setting: to `COc1cc(C(=O)N2CCN(C(=O)c3cc(OC)c(OCc4ccccc4)cc3N)CC2)c(N)cc1OCc1ccccc1` belongs 90.8%.
The same measure, in the same setting: to `COc1cc2c(cc1OCCCCC(=O)Nc1ccc(-c3nc4ccccc4s3)cc1)N=C[C@@H]1CCCN1C2=O` belongs 2.66% (active).
On to `C=C1C(=O)O[C@H]2[C@H]1CC/C(COC(=O)c1cccc3ccccc13)=C\CC[C@@]1(C)O[C@@H]21`, for which the growth is -81.9% (active).
The same measure, in the same setting: the figure for `COc1ccccc1S(=O)(=O)Nc1ccc2c3c(cc(-c4ccoc4)nc13)C(=O)N2C` is 66.4%.
On the same count and under the same terms, the figure for `C=C1c2c(Cl)ccc(O)c2C(O)=C2C(=O)[C@]3(O)C(O)=C(C(N)=O)C(=O)[C@@H](N(C)C)[C@@H]3[C@@H](O)[C@H]12` is 36.4%; for `CN1C(=O)C2(SCC(C(=O)NCC(=O)OC(C)(C)C)N2C(=O)C2CCCCC2)c2ccccc21` (stereo not drawn) it is 96.6%.
Same read-out and setting: the figure for `COc1ccc(/C=C/C(=O)c2ccc(-n3cc(CN4CCN(c5cc6c(cc5F)c(=O)c(C(=O)O)cn6C5CC5)CC4)nn3)cc2)cc1OC` is 80%; for `O=C(Nc1ccc(Cl)c(Cl)c1)Nc1ccc(Cl)c([N+](=O)[O-])c1` it is 4.27% (active); for `Cc1cc[n+](CCCC[n+]2ccc(C)cc2)cc1` it is 97.2%.
Take `Cc1cn(C2CC(F)C(CO)O2)c(=O)[nH]c1=O` (stereo not drawn): the growth is 89.1%.
Regarding `COc1cc2ncnc(Oc3ccc(NC(=O)Nc4ccc(C5(C#N)CCCC5)cc4)c4ccccc34)c2cc1OC`, the growth is 57.7%.
Turning to `COC(=O)Nc1nc2ccc(Sc3ccccc3)cc2[nH]1`, the growth is 57.1%.

Source of the values: PubChem BioAssay (NCI).
